Assay results as given in PubChem BioAssay (Tox21).
Inconclusive results are not listed. The source made the active and inactive calls. Unless noted, calls follow the shape of the dose curve; as a rule, active = well fitted curve in the direction sought with a large enough effect in the repeat runs; inconclusive = weak or mixed curves; inactive = no such curve, though single readings can be large; an effect the other way counts as inactive or inconclusive.

What was measured:
[1] = qHTS RealTime-Glo MT Cell Viability Assay in HEK293 cells - 8 hour (AID 1224887); also: nearly all actives have a fitted effect of over 50% in size; also: potency is read from the fitted curve at half-maximal effect; as to activity change, negative = cytotoxicity: top concentration of the series differs between compounds
Procedure, shortened: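 Real-time viability in HEK293: signal arises when living cells convert a prosubstrate for NanoLuc in the medium, so luminescence tracks viable cell number. Compound (23 nL, DMSO) added 5 h post-seeding; kinetic reads at 0–40 h, 37 C.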

[2] = A CellTox Green Cytotoxicity Assay to monitor cytotoxicity in HEK293 cells - 16 hour (AID 1224888); also: nearly all actives have a fitted effect of over 35% in size; also: potency is read from the fitted curve at half-maximal effect
Procedure, shortened: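 Cells (HEK293, 600/well) and dye reagent are dispensed together. After 5 h at 37 C, 23 nL compound is pinned in. Plates stay at 37 C for 40 h with fluorescence read at 0h, 8h, 16h, 24h, 32h and 40h.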

[3] = qHTS RealTime-Glo MT Cell Viability Assay in HepG2 cells - 0 hour (AID 1224889); also: nearly all actives have a fitted effect of over 50% in size
Procedure, shortened: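 Viability was tracked continuously by NanoLuc luminescence from prosubstrate reduced by living HepG2 cells, at successive time points over 40 h of compound exposure. Cells with reagent were preincubated 5 h at 37 °C before compound addition.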

[4] = A CellTox Green Cytotoxicity Assay to monitor cytotoxicity in HepG2 cells - 8 hour (AID 1224890); also: nearly all actives have a fitted effect of over 45% in size; also: potency is read from the fitted curve at half-maximal effect
Procedure, shortened: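 Cells and non-lytic dye reagent are dispensed together (600 HepG2 cells/well) and incubated 5 h before DMSO compound transfer. Kinetic fluorescence is then recorded in the same wells during 40 h at 37 C.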

[5] = qHTS assay to identify small molecule antagonists of the estrogen receptor alpha (ER-alpha) signaling pathway using the BG1 cell line in the presence of 0.1 nM 17-beta-estradiol - cell viability counter screen (AID 1259241); also: nearly all actives have a fitted effect of over 40% in size
Procedure, shortened: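 In this screen, hormone-deprived VM7Luc4E2 cells were seeded at 4,000 per well, dosed with compound and 0.1 nM estradiol final, and incubated 22 hr at 37C and 5% CO2; fluorogenic live-cell protease signal reported viability.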

[6] = qHTS assay to identify small molecule antagonists of the androgen receptor (AR) signaling pathway using the MDA cell line in the presence of 0.5 nM R1881 - cell viability counter screen (AID 1259242); also: nearly all actives have a fitted effect of over 45% in size
Procedure, shortened: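 Steps: plate MDA-kb2 cells, rest 5 hr at 37C without CO2; pin in compounds in DMSO; add R1881 to 0.5 nM final; incubate 16 hr; add CellTiter-Fluor, 30 min; read fluorescence.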

[7] = target: Estrogen receptor (Homo sapiens) (UniProt P03372); assay: qHTS assay to identify small molecule antagonists of the estrogen receptor alpha (ER-alpha) signaling pathway using the BG1 cell line in the presence of 0.1 nM 17-beta-estradiol (AID 1259244); also: nearly all actives have a fitted effect of over 50% in size; also: potency is read from the fitted curve at half-maximal effect
Procedure, shortened: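 Antagonist mode: compounds in DMSO are pinned onto VM7Luc4E2 reporter cells, 0.1 nM final 17beta-estradiol is added, and after 22 h at 37C luciferase luminescence is measured with ONE-Glo.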

[8] = qHTS assay to identify small molecule phospholipidosis (PLD) inducers (AID 1259344; active = well fitted curve in the direction sought with a large enough effect; an effect the other way counts as inactive or inconclusive)
Procedure, shortened: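 After 4 h attachment on collagen I, HepG2 cells were dosed with compound alongside LipidTOX Red, kept 24 h at 37 C, fixed, and imaged for lamellar phospholipid pits.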

[9] = qHTS assay to identify small molecule HDAC inhibitors (AID 1259364);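 also: wild-type HCT-116 cells with endogenous class I/II HDAC activity; top concentration of the series differs between compounds; nearly all actives have a fitted effect of over 45% in size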
Procedure, shortened: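 Cells (HCT-116, wild type) are seeded at 1,500 per well, incubated overnight, treated with compound in DMSO for 2 hr, then developed with HDAC-Glo I/II reagent for 30 min at room temperature.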

[10] = qHTS assay to identify small molecule HDAC inhibitors - cell viability counter screen (AID 1259365); also: series mostly up to about 92 µM; nearly all actives have a fitted effect of over 50% in size
Procedure, shortened: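 Measured quantity is CellTiter-Glo luminescence from wild-type HCT-116 cells after compound incubation of 2hr at 37C, 5% CO2; reagent developed 30min at room temperature.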
% is scaled to controls: 0 for no effect and ±100 for the full control effect.

Chain of Estrogen receptor (Homo sapiens) (P03372 whole entry, looked up): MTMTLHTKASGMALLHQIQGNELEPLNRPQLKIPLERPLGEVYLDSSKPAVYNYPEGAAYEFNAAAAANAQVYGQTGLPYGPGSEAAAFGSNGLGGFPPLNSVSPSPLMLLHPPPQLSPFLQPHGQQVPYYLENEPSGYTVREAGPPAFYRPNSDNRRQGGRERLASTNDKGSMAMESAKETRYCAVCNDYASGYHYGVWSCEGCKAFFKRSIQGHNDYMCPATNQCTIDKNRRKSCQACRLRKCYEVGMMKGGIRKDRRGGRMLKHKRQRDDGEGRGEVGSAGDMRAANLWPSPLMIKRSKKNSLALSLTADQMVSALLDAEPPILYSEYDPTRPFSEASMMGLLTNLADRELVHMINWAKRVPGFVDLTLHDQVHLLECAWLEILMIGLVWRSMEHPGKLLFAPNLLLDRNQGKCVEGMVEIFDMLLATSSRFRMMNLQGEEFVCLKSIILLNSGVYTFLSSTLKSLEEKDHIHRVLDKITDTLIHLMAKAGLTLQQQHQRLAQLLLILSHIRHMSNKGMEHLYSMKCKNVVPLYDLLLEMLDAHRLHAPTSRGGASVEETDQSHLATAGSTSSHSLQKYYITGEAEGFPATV

CC(=O)N(CC(O)CO)c1c(I)c(C(=O)NCC(O)CO)c(I)c(C(=O)NCC(O)CO)c1I (stereo unspecified)
inactive: Potency [1] | Potency [2] | Potency [3] | Potency [4] | Potency [5] | Potency [6] | Potency [7] | outcome [8] | Potency [9] | outcome [10]

CC(Cl)COP(=O)(OCC(C)Cl)OCC(C)Cl (stereo unspecified)
inactive: Potency [1] | Potency [2] | Potency [3] | Potency [4] | Potency [5] | Potency [6] | Potency [7] | Potency [9] | outcome [10]

O=C1CC[C@H](C(=O)N2CCCCC2)N1
inactive: Potency [1] | Potency [2] | Potency [3] | Potency [4] | Potency [5] | Potency [6] | Potency [7] | outcome [8] | Potency [9] | outcome [10]

CCCO
inactive: Potency [1] | Potency [2] | Potency [3] | Potency [4] | Potency [5] | Potency [6] | Potency [7] | Potency [9]

CCCCCCCCC(=O)OCC
inactive: Potency [1] | Potency [2] | Potency [3] | Potency [4] | Potency [5] | Potency [6] | Potency [7] | Potency [9]

CCOC(=O)C(=O)c1csc(NC=O)n1
inactive: Potency [1] | Potency [2] | Potency [3] | Potency [4] | Potency [5] | Potency [6] | Potency [7] | Potency [9]

O=C(O)/C=C/c1ccccc1
inactive: Potency [1] | Potency [2] | Potency [3] | Potency [4] | Potency [5] | Potency [6] | Potency [7] | outcome [8] | Potency [9] | outcome [10]

Cc1nc([N+](=O)[O-])cn1-c1ccc([N+](=O)[O-])cc1
inactive: Potency [1] | Potency [2] | Potency [3] | Potency [4] | Potency [5] | Potency [6] | Potency [7] | outcome [8] | Potency [9] | outcome [10]

O=C(/C=C/c1ccccc1)NCCO
active: Potency [2] 8.49 µM | Potency [4] 10.7 µM
inactive: Potency [1] | Potency [3] | Potency [5] | Potency [6] | Potency [7] | outcome [8]

O=C(Nc1cccc(C2=NCCN2)c1)Nc1cccc(C2=NCCN2)c1
inactive: activity change, negative = cytotoxicity [1] -0.375% [at 15.8 µM] | activity change [2] -6.11% [at 15.8 µM, hits give high values] | activity change, negative = cytotoxicity [3] -1.91% [at 15.8 µM] | cytotoxicity increase [4] -10.2% [at 15.8 µM] | activity change, negative = cytotoxicity [5] -3.18% [at 19 µM] | viability change, negative = cytotoxic [6] -0.888% [at 19 µM] | activity change, negative = inhibition [7] -4.15% [at 19 µM] | outcome [8] | activity change, negative = inhibition [9] 3.65% [at 19 µM] | activity change, negative = cytotoxicity [10] 1.17% [at 19 µM]

CCCCCC1Nc2cc(C(F)(F)F)c(S(N)(=O)=O)cc2S(=O)(=O)N1 (stereo unspecified)
inactive: Potency [1] | Potency [2] | Potency [3] | Potency [4] | Potency [5] | Potency [6] | Potency [7] | outcome [8] | Potency [9] | outcome [10]

Nc1ccc(S(=O)(=O)NC(=O)c2ccccc2)cc1
inactive: Potency [1] | Potency [2] | Potency [3] | Potency [4] | Potency [5] | Potency [6] | Potency [7] | outcome [8] | Potency [9] | outcome [10]

CC(=O)Nc1ncc([N+](=O)[O-])s1
inactive: Potency [1] | Potency [2] | Potency [3] | Potency [4] | Potency [5] | Potency [6] | Potency [7] | outcome [8] | Potency [9] | outcome [10]

O=CN1CCOCC1
inactive: Potency [1] | Potency [2] | Potency [3] | Potency [4] | Potency [5] | Potency [6] | Potency [7] | Potency [9] | outcome [10]

CCOC(=O)C(C)(C)C
inactive: Potency [1] | Potency [2] | Potency [3] | Potency [4] | Potency [5] | Potency [6] | Potency [7] | Potency [9] | outcome [10]

O=C(O)c1ccccc1C(=O)OCc1ccccc1
inactive: Potency [1] | Potency [2] | Potency [3] | Potency [4] | Potency [5] | Potency [6] | Potency [7] | Potency [9] | outcome [10]

Nc1cc(C(=O)O)ccc1Cl
inactive: Potency [1] | Potency [2] | Potency [3] | Potency [4] | Potency [5] | Potency [6] | Potency [7] | Potency [9] | outcome [10]

C=CCOc1c(Br)cc(Br)cc1Br
inactive: Potency [1] | Potency [2] | Potency [3] | Potency [4] | Potency [5] | Potency [6] | Potency [7] | Potency [9] | outcome [10]

CC(C)CCCC(C)CC=O (stereo unspecified)
active: Potency [4] 21.9 µM
inactive: Potency [1] | Potency [2] | Potency [3] | Potency [5] | Potency [6] | Potency [7] | Potency [9] | outcome [10]

CCN(Cc1cccc(S(=O)(=O)O)c1)c1ccccc1
inactive: Potency [1] | Potency [2] | Potency [3] | Potency [4] | Potency [5] | Potency [6] | Potency [7] | Potency [9] | outcome [10]

CN(C)CCOCCN(C)CCO
inactive: Potency [1] | Potency [2] | Potency [3] | Potency [4] | Potency [5] | Potency [6] | Potency [7] | Potency [9] | outcome [10]

CC(C)(C)c1ccc(C=O)cc1
inactive: Potency [1] | Potency [2] | Potency [3] | Potency [4] | Potency [5] | Potency [6] | Potency [7] | Potency [9] | outcome [10]

Cc1nc2n(c(=O)c1CCN1CCC(C(=O)c3ccc(F)cc3)CC1)CCS2
inactive: Potency [2] | Potency [3] | Potency [4] | Potency [5] | Potency [6] | Potency [9] | outcome [10]
active: Potency [1] 6.74 µM | Potency [7] 23.7 µM
